PubChem BioAssay (Tox21)
Inconclusive results are not listed. Entries that show only a call come without a potency. The source made the active and inactive calls. Calls come from the whole dose curve.

target: Thyrotropin receptor (Homo sapiens) (UniProt P16473); assay: qHTS assay to identify small molecule antagonists of the thyroid stimulating hormone receptor (TSHR) signaling pathway (AID 1259385); settings: TSHR-HEK293 cAMP HTRF, TSH-stimulated antagonist mode; series mostly up to 92.4 µM; note: nearly all actives have a fitted effect of over 20% in size
Source text: U.S. Tox21 Program National Center for Advancing Translational Sciences [NCATS] NIH Chemical Genomics Center [NCGC] U.S. Environmental Protection Agency [EPA] National Institutes of Environmental Health Sciences [NIEHS] National Toxicology Program [NTP] U.S. Food and Drug Administration [FDA] Tox21 Assay Overview: TSHR is the receptor for thyrotropin (thyroid stimulating hormone or TSH), a member of the glycoprotein hormone family. TSH is released by the anterior pituitary gland and is the main regulator of thyroid gland growth and development. Upon binding circulating thyrotropin, a G-protein signal cascade activates adenylyl cyclase and […] cAMP concentration is increased. cAMP is a key second messenger involved extensively in cellular signal transduction pathways associated with the majority of G-protein coupled receptors (GPCRs). The activation of these GPCRs by neurotransmitters, lipids, nucleotides, peptides and hormones results in the activation or the inhibition of plasma membrane-bound adenylate cyclase through heterotrimeric G-proteins. A cell-based TSHR assay can be used to screen chemical compounds that modulate TSHR either in agonist or antagonist mode.
Tox21 Assay Protocol Summary: TSHR-Hek293 cells were dispensed at 800 cells/4uL/well in 1536-well white plates using a Multidrop dispenser. After the assay plates were incubated at a 37C/5% CO2 incubator for 18 hrs, 23 nL of compounds dissolved in DMSO, positive controls or DMSO only was transferred to the assay plate by a pin tool, followed by 1 ul medium containing Ro20-1724. For the antagonist mode screening, 1 uL of TSH was added on the top of the cell/compound mixtures to achieve a final agonist concentration of 1.5 ng/mL. After 30 min of incubation at room temperature, 2.5 ul/well of cAMP-d2 and 2.5 ul/well of anti-cAMP-cryptate were added respectively into the assay plates using a Flying Reagent Dispenser. The plates were incubated at room temperature for 1 hr. The fluorescence intensity in the plates was measured using an Envision plate reader. Each test compound was measured at 15 concentrations and in triplicates.
Potency is the fitted concentration of half-maximal effect.

Chain of Thyrotropin receptor (Homo sapiens) (P16473 whole entry, looked up): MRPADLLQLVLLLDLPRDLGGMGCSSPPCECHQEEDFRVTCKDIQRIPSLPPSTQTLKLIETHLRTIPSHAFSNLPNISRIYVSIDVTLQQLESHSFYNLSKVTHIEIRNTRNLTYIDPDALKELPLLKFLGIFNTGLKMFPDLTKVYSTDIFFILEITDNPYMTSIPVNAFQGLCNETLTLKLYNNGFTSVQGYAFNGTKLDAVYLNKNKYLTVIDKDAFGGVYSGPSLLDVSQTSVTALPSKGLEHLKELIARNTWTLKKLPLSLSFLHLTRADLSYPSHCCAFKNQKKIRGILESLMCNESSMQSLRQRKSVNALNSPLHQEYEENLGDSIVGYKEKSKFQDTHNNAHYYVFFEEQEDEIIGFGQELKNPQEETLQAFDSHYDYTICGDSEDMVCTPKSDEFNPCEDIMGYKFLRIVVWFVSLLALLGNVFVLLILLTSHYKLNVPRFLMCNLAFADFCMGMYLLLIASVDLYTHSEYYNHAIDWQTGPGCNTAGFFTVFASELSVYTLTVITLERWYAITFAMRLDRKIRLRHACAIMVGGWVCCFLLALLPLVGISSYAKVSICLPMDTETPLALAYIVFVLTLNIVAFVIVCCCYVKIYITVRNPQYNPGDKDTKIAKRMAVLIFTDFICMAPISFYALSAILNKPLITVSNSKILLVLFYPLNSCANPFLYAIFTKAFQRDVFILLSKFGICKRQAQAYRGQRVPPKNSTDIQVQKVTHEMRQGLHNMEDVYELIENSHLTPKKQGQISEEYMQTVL

SMILES	Potency
COc1ccccc1N1CCN(CCCCNC(=O)c2ccc(-c3ccc(C(C)=O)cc3)cc2)CC1	18.8 µM (active)
Cc1ccc(Cl)c(Nc2ccccc2C(=O)O)c1Cl	inactive
CCOC(=O)OC(C)OC(=O)[C@@H]1N2C(=O)[C@@H](NC(=O)[C@H](N)c3ccccc3)[C@H]2SC1(C)C (stereo not given in full)	inactive
C=C(C)[C@@H]1CCC2=CCC[C@@H](C)[C@]2(C)C1	inactive
CC(C)=CC(=O)C=C(C)C	inactive
COC(=O)CCS	inactive
CC=C(Cl)Cl	inactive
C(=C\c1ccccc1)/c1ccccc1	inactive
CC[C@]1(O)C[C@H]2CN(CCc3c([nH]c4ccccc34)[C@@](C(=O)OC)(c3cc4c(cc3OC)N(C=O)[C@H]3[C@@](O)(C(=O)OC)[C@H](OC(C)=O)[C@]5(CC)C=CCN6CC[C@]43[C@@H]65)C2)C1	inactive
CCC1(CO)COCOC1	inactive
Cc1cc2c(OCC(CNC(C)(C)C)OC(=O)c3ccccc3)cccc2[nH]1 (stereo not given)	inactive
NNC(=O)CP(=O)(c1ccccc1)c1ccccc1	inactive
O=C(CCCN1CC=C(n2c(=O)[nH]c3ccccc32)CC1)c1ccc(F)cc1	inactive
CC(C)=CCC/C(C)=C/CC/C(C)=C/CCC(=O)OC/C=C(\C)CCC=C(C)C	inactive
CC(=O)N/N=C/c1ccc([N+](=O)[O-])o1	inactive
C=CCc1ccccc1OCC(O)CNC(C)C (stereo not given)	inactive
CCCCCC[C@@H](O)C/C=C\CCCCCCCC(=O)O	inactive
CCOC(=O)c1ccccc1C(=C1C=C(Br)C(=O)C(Br)=C1)c1cc(Br)c(O)c(Br)c1	inactive
CCC1CO1 (stereo not given)	inactive
COc1ccccc1Oc1c(NS(=O)(=O)c2ccc(C(C)(C)C)cc2)nc(-c2ncccn2)nc1OCCO	inactive

SMILES	Potency
CC(=O)c1ccc([N+](=O)[O-])cc1	inactive
O=C1CCCCCCCCCCOCCCCO1	inactive
CCCCCCCCC(CCCCCC)C(=O)O (stereo not given)	inactive
CCC(C)(C)OC	inactive
Nc1cccc2c1CN(C1CCC(=O)NC1=O)C2=O (stereo not given)	inactive
C[C@@]12CCC[C@H]1[C@@H]1CC[C@H]3C[C@@H](O)CC[C@]3(C)[C@H]1CC2	inactive
CC(=O)OCC(=O)NCCCOc1cccc(CN2CCCCC2)c1	inactive
O=C=Nc1cccc(C(F)(F)F)c1	inactive
O=C(O)C[C@H](NC(=O)OCc1ccccc1)C(=O)O	inactive
CO[C@]1(NC(=O)CSC(F)F)C(=O)N2C(C(=O)O)=C(CSc3nnnn3CCO)CO[C@H]21	inactive
CN(C)CCC=C1c2ccccc2C=Cc2ccccc21	29.8 µM (active)
COC(=O)c1nc(Cl)c(Cl)nc1N	inactive
Cc1ccc(CO)cc1	inactive
CN(C)CCN1C(=O)c2ccccc2N(C)c2ccccc21	inactive
CCCCC(CC)CN (stereo not given)	inactive
O=C(O)CCC(=O)C(=O)O	inactive
CC(CO)CO	inactive
CCCCCCCCCCC(=O)O	inactive
O=C(/C=C/c1ccccc1)OCCc1ccccc1	68.6 µM (active)
CC(=O)Oc1ccc([N+](=O)[O-])cc1CCl	inactive
